Data from the supplement of paper PMC10646978.
± gives the standard deviation.

Experiments:
Details in all cases: modulator concentration 10 µM
[1] = test system: RAW-Dual (murine macrophage reporter line); experiment: NF-kB reporter (SEAP) activity fold change vs agonist alone; higher = enhanced NF-kB activity
Summary of the method: (§1)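 RAW-Dual murine macrophage reporter cells were plated at 50 000 per well in 384-well plates, pin-transferred compound to 10 μM final, and pre-incubated for 1 hour at 37 °C before a PRR agonist was added and the cells incubated overnight. NF-κB activity was read from supernatant SEAP with QUANTI-Blue at 620 nm absorbance, and IRF activity from Lucia luciferase with QUANTI-Luc by luminescence. Each signal was expressed as fold change by dividing by the mean agonist-only control on the same plate. Two replicate plates were averaged, with errors obtained by propagation.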

[2] = test system: RAW-Dual (murine macrophage reporter line); experiment: IRF reporter (Lucia luciferase) activity fold change vs agonist alone; higher = enhanced IRF activity
Summary of the method: as §1

[3] = test system: RAW-Dual (murine macrophage reporter line); experiment: viability score (confluency relative to resting cells, overnight) (fraction); higher = more viable, active = viable (0.7 or more)
Summary of the method: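 RAW-Dual macrophages in 384-well plates were exposed overnight to compound at 10 μM final. Confluency was imaged with IncuCyte, and two confluency masks were generated with IncuCyte software over all imaged wells. The viability score is confluency expressed relative to resting cells. Compounds were called viable if both masks exceeded 70% of resting cells.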

[4] = agonist: CpG ODN 1826 0.5 ug/mL

SMILES	NF-kB reporter [1, 4]	NF-kB reporter ([1]; agonist: LPS 0.1 ug/mL)	NF-kB reporter ([1]; agonist: MPLA […])	IRF reporter ([2]; agonist: 3'3'-cGAMP 10 ug/mL)	IRF reporter ([2]; agonist: LPS 0.1 ug/mL)	IRF reporter ([2]; agonist: MPLA […])	viability score [3]
CC12CCC3c4ccc(O)cc4CCC3C1CC(O)C2O (stereo unspecified)	1.17 ± 0.28	1.28 ± 0.075	1.24 ± 0.093	0.596 ± 0.022	1.39 ± 0.16	1.44 ± 0.14	0.97 (active)
O=C(CN1CCN(c2ccccc2F)C1=O)N1CCCC(Oc2cnccn2)C1 (stereo unspecified)	0.831 ± 0.039	0.931 ± 0.075	1.08 ± 0.062	1.02 ± 0.053	1.26 ± 0.27	1.37 ± 0.47	0.965 (active)
O=C(NCCc1nc(C2CC2)cc(C(F)(F)F)n1)c1c(F)cccc1Cl	1.01 ± 0.079	1.11 ± 0.087	0.943 ± 0.11	1.01 ± 0.053	1.13 ± 0.086	1.07 ± 0.12	1 (active)
CCCNCC(O)COc1ccccc1C(=O)CCc1ccccc1 (stereo unspecified)	0.639 ± 0.086	0.988 ± 0.098	1.21 ± 0.066	0.989 ± 0.07	0.948 ± 0.095	0.869 ± 0.16	0.826 (active)
Cc1ccccc1N=Nc1ccc(NC(=O)c2ccnn2C)c(C)c1	1.12 ± 0.21	1.06 ± 0.086	0.946 ± 0.077	0.98 ± 0.039	1.21 ± 0.15	1.25 ± 0.21	1.01 (active)
N#CC(=Cc1c(F)cccc1Cl)C(=O)Nc1ccc(Cl)cc1	1.08 ± 0.22	0.977 ± 0.077	0.952 ± 0.079	0.746 ± 0.17	1.3 ± 0.22	1.25 ± 0.13	1.01 (active)
Cc1cccc(C(=O)N2N=C(c3ccccc3)CC2(O)C(F)(F)F)c1 (stereo unspecified)	1.29 ± 0.1	1.13 ± 0.062	1.46 ± 0.087	1.58 ± 0.049	3.2 ± 0.32	1.79 ± 0.12	0.254 (inactive)
Nc1ccn(C[C@@H](CO)OCP(=O)(O)O)c(=O)n1	1 ± 0.25	0.97 ± 0.057	0.961 ± 0.064	0.906 ± 0.03	1.3 ± 0.14	1.14 ± 0.16	1.01 (active)
O=C(Oc1ccc(O)c(CO)c1)c1ccccc1	1.15 ± 0.12	1.08 ± 0.071	1.06 ± 0.086	0.637 ± 0.1	0.888 ± 0.098	0.769 ± 0.16	1 (active)
Cc1ccc(-n2ncc3c(=O)n(CC=Cc4ccccc4)cnc32)cc1C	0.969 ± 0.086	1.1 ± 0.089	0.96 ± 0.091	1.03 ± 0.061	1.19 ± 0.12	1.06 ± 0.34	0.984 (active)
CCN1CCCC1CNC(=O)c1cc(S(=O)(=O)CC)c(N)cc1OC (stereo unspecified)	1.69 ± 0.23	1.28 ± 0.32	1.23 ± 0.089	0.819 ± 0.032	0.957 ± 0.29	0.808 ± 0.12	0.994 (active)
O=C(CSC1CCCCC1)Nc1ccc(Br)cc1	1 ± 0.33	0.949 ± 0.07	1.1 ± 0.07	0.671 ± 0.022	1.06 ± 0.12	1.12 ± 0.14	0.962 (active)
O=C(NCCN1CCOCC1)c1ccc(Cl)cc1	1.37 ± 0.2	1.13 ± 0.3	0.953 ± 0.055	0.95 ± 0.048	1.26 ± 0.43	1.01 ± 0.078	0.992 (active)
COc1ccc(CN(CCN(C)C)c2ccccn2)cc1.O=C(O)C=CC(=O)O	0.857 ± 0.065	0.954 ± 0.051	1.01 ± 0.021	0.982 ± 0.054	0.915 ± 0.097	0.897 ± 0.07	1 (active)
CC(N)C12CC3CC(CC(C3)C1)C2.Cl (stereo unspecified)	0.598 ± 0.14	1.07 ± 0.12	1.04 ± 0.068	0.919 ± 0.033	0.899 ± 0.1	0.966 ± 0.27	0.543 (inactive)
CC1CCc2cc(F)cc3c(=O)c(C(=O)O)cn1c23 (stereo unspecified)	0.961 ± 0.13	1.01 ± 0.074	1.01 ± 0.066	0.955 ± 0.066	0.872 ± 0.031	0.86 ± 0.16	0.999 (active)
CC(=O)NC(c1ccccc1)c1c(OC(=O)COc2ccccc2)ccc2ccccc12 (stereo unspecified)	0.73 ± 0.062	0.878 ± 0.049	0.714 ± 0.044	1.24 ± 0.062	0.987 ± 0.08	0.948 ± 0.12	1.01 (active)
COc1cc2c(cc1OC)CN(CCc1ccc(NC(=O)c3cccc4c(=O)c5cccc(OC)c5[nH]c34)cc1)CC2	0.0904 ± 0.022	1.43 ± 0.075	1.2 ± 0.088	0.132 ± 0.0091	1.42 ± 0.26	1.6 ± 0.15	0.971 (active)
